Measured values taken from PubChem BioAssay (EPA / NIEHS).
Results filed as inconclusive are left out. Activity calls are given as the source filed them. Rule for the calls: active = hit-call score of the fitted dose curve at least 0.9, where 1 is the maximum; inconclusive = response in the unintended direction; inactive = score below 0.9.

read-out: Glyceraldehyde-3-phosphate dehydrogenase (Homo sapiens) (UniProt P04406); assay: CLD_GAPDH_24hr: CellzDirect (CLD) Gene Expression Assay for Baseline Control (Glyceraldehyde 3-phosphate dehydrogenase) at 24 hours (AID 2283692)
Experimental: CLD_24hr is a cell-based, multiplexed-readout assay that uses hepatocyte, a human liver primary cell, with measurements taken at 24 hours after chemical dosing in a 96-well plate.CLD_GAPDH_24hr is one of 16 assay component(s) measured or calculated from the CLD_24hr assay. It is designed to make measurements of mRNA induction, a form of inducible reporter, as detected with chemiluminescence signals by Quantitative Nuclease Protection Assay (qNPA) technology.Data from the assay component CLD_GAPDH_24hr was analyzed at the endpoint, CLD_GAPDH_24hr, in the positive analysis fitting direction relative to DMSO as the negative control and baseline of activity. Using a type of inducible reporter, gain-of-signal activity can be used to understand changes in the reporter gene as they relate to the gene GAPDH. Furthermore, this assay endpoint can be referred to as a secondary readout, because this assay has produced multiple assay endpoints where this one serves a background control function. To generalize the intended target to other relatable targets, this assay endpoint is annotated to the background measurement intended target family, where subfamily is baseline control.
Human hepatocyte cultures were treated daily for two consecutive days with fresh dosing solutions containing appropriate concentrations of the 320 ToxCast chemicals (chemical identities were blinded to CellzDirect and other ToxCast collaborators), vehicle control (0.2% DMSO), and positive control inducers as summarized in Table 1. Due to the large number of treatment groups and chemicals examined, the ToxCast chemicals were divided into two groups (spanning two independent cultures of hepatocytes from separate donor preparations (Hu778: ToxCast plates 1 and 2; Hu776: ToxCast plates 3 and 4). Each preparation of human hepatocyte cultures was treated with respective vehicle control, medium only control, set of six positive controls/reference chemicals for the five hepatic receptor pathways, and a subset of eight of the ToxCast chemicals (indoxacarb, pyrithiobac-sodium, norflurazon, cyhalofop-butyl, methomyl, thiram, acetochlor, and propiconazole). These replicate data, coupled with internal replicates designed within the blinded ToxCast chemical library, provided additional data to evaluate interindividual differences between hepatocyte preparations and their potential impact on chemical profiles.Cell morphology and integrity were evaluated using phase-contrast microscopy as an indicator of hepatocyte cell health (Tyson & Green, 1987). Cultures for each treatment group (i.e., media, vehicle [0.2% DMSO], positive control inducers [multiple concentrations], and the ToxCast chemicals [multiple concentrations]) were observed and cell morphology was assessed relative to vehicle control cultures at each harvest time point (0, 6, 24, or 48 h). […] Images were evaluated at the conclusion of the study to assess changes in cell integrity and account for the effects of chemical exposure on uncharacteristic changes in concentration-dependent gene expression profiles. The results from these determinations of apparent cytotoxicity were annotated (yes/no) alongside the corresponding qNPA data for reference.At the conclusion of each treatment period, hepatocyte cultures (96-well) were washed with 1 volume of HBSS, lysed by addition of 25 ul ArrayPlate lysis buffer (HTG, Tucson, AZ), and 70 ul/well of Denaturation Oil, denatured by incubation at 95C for 10 min, and frozen at approximately -70C until analysis by nuclease protection assay (qNPA) (Roberts et al., 2007). For qNPA analysis, cell lysates were thawed at 50C for approximately 30 min, qNPA probes were added, and samples were incubated at 95C for 10 min to begin the detection process by denaturing the target RNA, dissociating the duplexes and secondary structure hybridization. At the conclusion of the hybridization period, S1 nuclease reagent was added to each sample to digest all nonprotected nucleotides at 50C for 60-90 min. […]

Glyceraldehyde-3-phosphate dehydrogenase (Homo sapiens), sequence (P04406 whole entry, looked up): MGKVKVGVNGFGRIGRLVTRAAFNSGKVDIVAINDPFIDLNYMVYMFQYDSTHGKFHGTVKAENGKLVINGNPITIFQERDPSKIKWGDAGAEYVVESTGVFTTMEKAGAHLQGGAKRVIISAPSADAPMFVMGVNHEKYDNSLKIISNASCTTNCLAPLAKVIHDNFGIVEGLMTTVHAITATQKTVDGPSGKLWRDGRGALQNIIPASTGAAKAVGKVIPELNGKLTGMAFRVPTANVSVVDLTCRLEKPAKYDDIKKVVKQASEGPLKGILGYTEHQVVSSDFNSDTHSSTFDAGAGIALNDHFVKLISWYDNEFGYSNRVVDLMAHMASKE

| SMILES | outcome |
| --- | --- |
| CNC(=O)Oc1cccc2ccccc12 | inactive |
| CCCC(=NOCC)C1=C(O)CC(CC(C)SCC)CC1=O (stereo not drawn) | inactive |
| Nc1cnn(-c2ccccc2)c(=O)c1Cl | inactive |
| C=C(C)CN(CC)c1c([N+](=O)[O-])cc(C(F)(F)F)cc1[N+](=O)[O-] | inactive |
| CN=C=S | inactive |
| O=P(O)(O)CCCl | inactive |
| CCCN(CC)CC1COC2(CCC(C(C)(C)C)CC2)O1 (stereo not drawn) | inactive |
| Clc1nc(Cl)nc(Nc2ccccc2Cl)n1 | inactive |
| O=c1n(Cl)c(=O)n(Cl)c(=O)n1Cl | inactive |
| Nc1c(Cl)c(F)nc(OCC(=O)O)c1Cl | inactive |
| CS(=O)(=O)c1ccc(C(=O)C2C(=O)CCCC2=O)c([N+](=O)[O-])c1 | inactive |
| Cc1cnc(C2=NC(C)(C(C)C)C(=O)N2)c(C(=O)O)c1 (stereo not drawn) | inactive |
| CCOc1nc(F)cc2nc(S(=O)(=O)Nc3c(Cl)cccc3Cl)nn12 | inactive |
| COCC(=O)N(c1c(C)cccc1C)C(C)C(=O)OC (stereo not drawn) | inactive |
| C=CCOC(=O)C(C)(C)OC(=O)c1cc(-n2c(=O)cc(C(F)(F)F)n(C)c2=O)ccc1Cl | inactive |
| O=C1C2CC=CCC2C(=O)N1SC(Cl)(Cl)Cl (stereo not drawn) | inactive |
| CO/N=C(/C1=NOCCO1)c1ccccc1Oc1ncnc(Oc2ccccc2Cl)c1F | inactive |

| SMILES | outcome |
| --- | --- |
| Cc1ccc(N=CN(C)C=Nc2ccc(C)cc2C)c(C)c1 | inactive |
| CCOP(=O)(OCC)Oc1nc(Cl)c(Cl)cc1Cl | inactive |
| Cn1c(-c2ccccc2)cc(-c2ccccc2)[n+]1C | inactive |
| CS(=O)(=O)c1cc(C(F)(F)F)ccc1C(=O)c1cnoc1C1CC1 | inactive |
| CC(C)N1C(=O)c2ccccc2NS1(=O)=O | inactive |
| COc1ccc(-c2ccccc2)cc1NNC(=O)OC(C)C | inactive |
| COP(=S)(OC)Oc1ccc([N+](=O)[O-])c(C)c1 | inactive |
| CC1(C)CON(Cc2ccccc2Cl)C1=O | inactive |
| CCNC(=O)NC(=O)C(C#N)=NOC | inactive |
| O=C(O)c1c(Cl)ccc2cc(Cl)cnc12 | inactive |
| N#CN=C1SCCN1Cc1ccc(Cl)nc1 | inactive |
| CC(C)=CC1C(C(=O)OCc2coc(Cc3ccccc3)c2)C1(C)C (stereo not drawn) | inactive |
| N#Cc1c(Cl)cccc1Cl | inactive |
| CC(C)Nc1nc(Cl)nc(NC(C)C)n1 | inactive |
| CCOc1nc(C(Cl)(Cl)Cl)ns1 | inactive |
| CC(C)C1(C)N=C(c2ncccc2C(=O)O)NC1=O (stereo not drawn) | inactive |
